Entries with a potency or affinity are not part of this list.
Test system: Klebsiella pneumoniae
Details: Concentration 32 ug.mL-1;; ASSAY_TEST Inhibition of Bacterial Growth; detection method Absorption (OD600); MEDIA CAMHB; plate type 384well; NBS; CORNING #3640; time 18 hr

Compound | Inhibition
CCCCc1ccc(NC(=O)Cn2nc3ccc(C(=O)Nc4ccc(OC)cc4)cn3c2=O)cc1 | -3.83%
Cc1ccc(-n2ccn3c(SCC(N)=O)nnc3c2=O)cc1C | 20.66%
COc1ccc(CN(c2ccc(F)cc2)S(=O)(=O)c2ccc3nnc(C)n3c2)cc1F | 2.68%
Cc1cc2nn(CC(=O)Nc3ccc(C)c(F)c3)c(=O)n2c(Nc2ccc(C)c(F)c2)n1 | 13.96%
CCOc1ccc(NC(=O)Cn2nc3c4c5c(sc4ncn3c2=O)CCCC5)cc1 | 5.11%
Cc1nnc2ccc(S(=O)(=O)N(Cc3ccccc3Cl)c3ccc(F)cc3)cn12 | 0.63%
COc1ccc(NC(=O)Cn2nc3cc(C)nc(Nc4ccc(F)c(C)c4)n3c2=O)cc1 | 10.41%
COc1ccc(OC)c(NC(=O)Cn2nc3ccc(SCc4ccc(Cl)cc4)nn3c2=O)c1 | 2.51%
CN(C)C(=O)CSc1nnc2c(=O)n(-c3ccc(F)cc3)ccn12 | 10.89%
O=S(=O)(Nc1ccc2c(c1)OCCO2)c1ccc2nncn2c1 | 12.24%
COc1cc(NC(=O)Cn2nc3ccc(SCc4ccc(Cl)cc4)nn3c2=O)cc(OC)c1 | 1.27%
CCCCOc1ccc(-c2cc3c4nnc(SCC(=O)N(CC)c5ccccc5)n4ccn3n2)cc1 | 16.4%
Cc1ccc(Oc2nccn3c(=O)n(CC(=O)NCc4ccccc4Cl)nc23)cc1 | 6.19%
Cc1cc2nn(CC(=O)Nc3ccccc3F)c(=O)n2c(Nc2ccc(F)c(C)c2)n1 | 9.21%
COc1ccccc1-n1ccn2c(SCC(=O)Nc3ccc(C)cc3Cl)nnc2c1=O | 5.82%
CCOc1ccc(-n2ccn3c(SCC#N)nnc3c2=O)cc1 | 5.38%
O=C(Cn1nc2c3cc(-c4ccc(Cl)cc4)nn3ccn2c1=O)N1CCN(c2ccccc2)CC1 | 10.64%
CCc1ccc(N(Cc2ccc(C)cc2)S(=O)(=O)c2cccn3cnnc23)cc1 | -0.39%
COc1ccc(CCn2c(=O)c3sccc3n3c(=O)n(Cc4ccc(F)cc4)nc23)cc1OC | 6.56%
COc1ccc(Cl)cc1NC(=O)Cn1nc2ccc(Sc3ccccc3)nn2c1=O | 0.86%

Compound | Inhibition
Cc1ccc(C)c(NC(=O)Cn2nc3c(SCc4ccc(Cl)cc4)nccn3c2=O)c1 | 13.13%
COc1ccc(NC(=O)Cn2nc3ccc(SCc4ccc(Cl)cc4)nn3c2=O)cc1Cl | -2.5%
CCc1nnc2c(S(=O)(=O)N(Cc3cccc(F)c3)c3ccc(F)cc3)cccn12 | -0.41%
CCCc1nnc2c(=O)n(CC(=O)Nc3ccc(Cl)c(Cl)c3)c3ccccc3n12 | 5.7%
Cc1ccc(NC(=O)Cn2nc3ccc(SC(C)(C)C)nn3c2=O)cc1Cl | 12.42%
CCOC(=O)c1ccccc1NC(=O)Cn1nc2c(Oc3cccc(OC)c3)nccn2c1=O | 5.46%
O=C(Cn1nc2ccc(SCc3ccc(Cl)cc3)nn2c1=O)Nc1ccccc1C(F)(F)F | 7.36%
Cc1ccccc1CN(c1ccc(Cl)cc1)S(=O)(=O)c1cccn2c(C)nnc12 | 11.42%
CCc1ccc(N(Cc2ccc(C)cc2)S(=O)(=O)c2cccn3c(C)nnc23)cc1 | 3.2%
COc1ccc(-n2ccn3c(=O)n(Cc4cc(C)ccc4C)nc3c2=O)cc1Cl | 9.01%
O=C(CSc1nc2ccccc2n2cnnc12)Nc1ccc2c(c1)OCCO2 | 4.35%
CCOC(=O)c1ccc(NC(=O)Cn2nc3ccc(SC(C)(C)C)nn3c2=O)cc1 | 7.26%
Cc1c(Cl)cccc1-n1ccn2c(=O)n(Cc3cccc(F)c3)nc2c1=O | 6.93%
Cc1ccc(NC(=O)Cn2nc3c(Sc4cccc(F)c4)nccn3c2=O)cc1F | 11.17%
Cc1cc(Br)ccc1NC(=O)Cn1nc2c(Sc3cccc(F)c3)nccn2c1=O | 4.98%
COC(=O)c1ccc(NC(=O)Cn2nc3nc(N4CCCCCC4)ccn3c2=O)cc1 | 12.29%
COc1ccc(-c2cc3c4nn(CC(=O)Nc5cc(C)cc(C)c5)c(=O)n4ccn3n2)cc1 | 9.4%
Cc1cc(C)cc(Nc2nc(C)cc3nn(CC(=O)NC4CCCCC4)c(=O)n23)c1 | 13.04%
CC(C)NC(=O)CCn1c(=O)c2ccccc2n2c(=O)n(CC#N)nc12 | 10.9%

— ChEMBL document CHEMBL4513146, “CO-ADD screening of Karazin Kharkiv National University (Ukraine) compounds”
